About 2,000 (36%) of roughly 5,500 compounds were called active. Another 18% or so got no clear call; they are omitted. Rule as the data show it: active = normalized growth mostly below about 0.91 (no sharp cut-off); inconclusive = no clear call, values can overlap the other calls; inactive = mostly above about 0.92. This is one part of the list.
Test: chemical genetic growth profiling, strain panel (AID 1159580);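 also: tested at 20 µM; growth read once vehicle control cultures reached saturation at 30 °C; 1 = growth at the plate median or of vehicle wells; lower values mean less growth of the strain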
Conditions: S. cerevisiae deletion strains, growth OD
[1] = locus YJR075W, strain HOC1, stronger effect = lower value
[2] = locus YMR263W, strain SAP30, stronger effect = lower value
[3] = locus YNL153C, strain GIM3, stronger effect = lower value
[4] = locus YPL055C, strain LGE1, stronger effect = lower value
[5] = locus YDL101C, strain DUN1, stronger effect = lower value
[6] = locus YHR030C, strain SLT2, stronger effect = lower value

Measured: normalized growth

O=C1c2ccccc2-c2n[nH]c3cccc1c23
inactive: locus YDR363W, strain ESC2, stronger effect = lower value 0.906 | locus YER002W, strain NOP16, stronger effect = lower value 0.982 | [2] 0.981
active: locus YAL040C, strain CLN3, stronger effect = lower value 0.674 | [1] 0.827 | [3] 0.345 | locus YNL175C, strain NOP13, stronger effect = lower value 0.621 | locus YNL197C, strain WHI3, stronger effect = lower value 0.826 | locus YNL224C, strain SQS1, stronger effect = lower value 0.654 | locus YOR083W, strain WHI5 (second series), stronger effect = lower value 0.504 | [4] 0.727

O=S(=O)(Oc1ccc(-c2csnn2)cc1)c1ccccc1Cl
active: locus YLR113W, strain HOG1, stronger effect = lower value 0.854
inactive: locus YAR019C, strain CDC15, stronger effect = lower value 0.965 | locus YBL105C, strain PKC1, stronger effect = lower value 0.98 | locus YBR135W, strain CKS1, stronger effect = lower value 0.966 | locus YBR136W, strain MEC1, stronger effect = lower value 0.963 | locus YBR160W, strain CDC28, stronger effect = lower value 0.971 | locus YDL017W, strain CDC7, stronger effect = lower value 0.974 | locus YDL028C, strain MPS1, stronger effect = lower value 0.968 | [5] 0.956 | locus YDL108W, strain KIN28, stronger effect = lower value 0.967 | locus YDL132W, strain cdc53, stronger effect = lower value 0.971 | locus YDL214C, strain PRR2, stronger effect = lower value 0.939 | locus YDR052C, strain DBF4, stronger effect = lower value 0.978 | locus YDR054C, strain cdc34, stronger effect = lower value 0.979 | locus YDR226W, strain ADK1, stronger effect = lower value 0.969 | locus YDR477W, strain SNF1, stronger effect = lower value 0.94 | locus YER123W, strain YCK3, stronger effect = lower value 0.915 | locus YER133W, strain GLC7, stronger effect = lower value 0.939 | locus YFL009W, strain cdc4, stronger effect = lower value 0.973 | locus YFL029C, strain CAK1, stronger effect = lower value 0.963 | locus YFR003C, strain YPI1, stronger effect = lower value 0.972 | locus YFR019W, strain FAB1, stronger effect = lower value 0.913 | locus YFR028C, strain CDC14, stronger effect = lower value 0.957 | locus YGR040W, strain KSS1, stronger effect = lower value 0.934 | locus YGR052W, strain FMP48, stronger effect = lower value 0.969 | locus YGR092W, strain DBF2, stronger effect = lower value 0.935 | [6] 0.907 | locus YHR079C, strain IRE1, stronger effect = lower value 0.929 | locus YHR082C, strain KSP1, stronger effect = lower value 0.948 | locus YHR205W, strain SCH9, stronger effect = lower value 0.946 | locus YIL147C, strain SLN1, stronger effect = lower value 0.968 | locus YJL095W, strain BCK1, stronger effect = lower value 0.936 | locus YJL128C, strain PBS2, stronger effect = lower value 0.938 | locus YJL157C, strain FAR1, stronger effect = lower value 0.947 | locus YJR016C, strain ILV3, stronger effect = lower value 0.978 | locus YJR066W, strain TOR1 (second series), stronger effect = lower value 0.909 | locus YJR066W, strain TOR1, stronger effect = lower value 0.921 | locus YKL048C, strain ELM1, stronger effect = lower value 0.988 | locus YKL067W, strain YNK1, stronger effect = lower value 0.933 | locus YKL101W, strain HSL1, stronger effect = lower value 0.951 | locus YKL193C, strain SDS22, stronger effect = lower value 0.967 | locus YKL203C, strain TOR2, stronger effect = lower value 0.989 | locus YLR133W, strain CKI1, stronger effect = lower value 0.947 | locus YLR403W, strain SFP1, stronger effect = lower value 0.927 | locus YML070W, strain DAK1, stronger effect = lower value 0.922 | locus YMR001C, strain CDC5, stronger effect = lower value 0.968 | locus YMR205C, strain PFK2 (second series), stronger effect = lower value 0.941 | locus YMR277W, strain FCP1, stronger effect = lower value 0.965 | locus YNL006W, strain LST8, stronger effect = lower value 0.981 | locus YNL020C, strain ARK1, stronger effect = lower value 0.973 | locus YNL161W, strain CBK1, stronger effect = lower value 0.969 | locus YNL183C, strain NPR1, stronger effect = lower value 0.896 | locus YNL207W, strain RIO2, stronger effect = lower value 0.971 | locus YNL222W, strain SSU72, stronger effect = lower value 0.975 | locus YNL307C, strain MCK1 (second series), stronger effect = lower value 0.96 | locus YOL078W, strain AVO1, stronger effect = lower value 0.974 | locus YOL136C, strain PFK27, stronger effect = lower value 0.916 | locus YOR061W, strain CKA2, stronger effect = lower value 0.923 | locus YOR119C, strain RIO1, stronger effect = lower value 0.964 | locus YOR231W, strain MKK1, stronger effect = lower value 0.906 | locus YOR329C, strain SCD5, stronger effect = lower value 0.966 | locus YPL031C, strain PHO85, stronger effect = lower value 0.946 | locus YPL153C, strain RAD53, stronger effect = lower value 0.956 | locus YPL204W, strain HRR25, stronger effect = lower value 0.931 | locus YPL209C, strain IPL1, stronger effect = lower value 0.975 | locus YPL256C, strain CLN2, stronger effect = lower value 0.881 | locus YPR025C, strain CCL1, stronger effect = lower value 0.968 | locus YPR106W, strain ISR1, stronger effect = lower value 0.961 | locus YPR111W, strain DBF20, stronger effect = lower value 0.964 | strain NNK1, stronger effect = lower value 0.96 | strain TSCII, stronger effect = lower value 0.995

N/C(=N/OC(=O)c1ccccc1)c1ccc(-c2csnn2)cc1
inactive: locus YAL013W, strain DEP1, stronger effect = lower value 0.998 | locus YBR229C, strain ROT2, stronger effect = lower value 0.988 | [5] 0.984 | locus YDL134C, strain PPH21, stronger effect = lower value 1.01 | locus YDR150W, strain NUM1, stronger effect = lower value 0.965 | locus YEL061C, strain CIN8, stronger effect = lower value 0.991 | locus YGR078C, strain PAC10, stronger effect = lower value 1 | [6] 1.08 | locus YHR087W, strain rtc3, stronger effect = lower value 0.993 | locus YJL187C, strain SWE1, stronger effect = lower value 1.02 | locus YJR043C, strain POL32, stronger effect = lower value 1.01 | [1] 1.02 | locus YLR039C, strain RIC1, stronger effect = lower value 1.03 | locus YLR058C, strain SHM2 (second series), stronger effect = lower value 1 | locus YLR085C, strain ARP6, stronger effect = lower value 1.01 | locus YLR262C, strain YPT6, stronger effect = lower value 1.01 | locus YML094W, strain GIM5, stronger effect = lower value 0.993 | locus YMR219W, strain ESC1, stronger effect = lower value 1 | [2] 1.03 | [3] 1 | locus YNL298W, strain CLA4 (second series), stronger effect = lower value 1.01 | locus YNL322C, strain KRE1, stronger effect = lower value 1.01 | locus YNR030W, strain Alg12, stronger effect = lower value 1 | locus YOL006C, strain TOP1, stronger effect = lower value 1.07 | [4] 0.905 | locus YPL241C, strain CIN2, stronger effect = lower value 1 | locus YPR135W, strain CTF4, stronger effect = lower value 1.04

— PubChem BioAssay AID1159580 (chemical genetic matrix, 2015)
